Most compounds without a hit are left out; they make up all but 3.5% or so of the library.
GPR151 ag: activators of human GPR151, primary screen, cell-based, PathHunter beta-arrestin, luminescence. G-protein coupled receptor 151 (Homo sapiens), Q8TDV0. PathHunter beta-arrestin GPR151 cells. activation, % at 11.2 µM. 1% of 650,000 active. AID 1508602, 2020; in the data active means activation above about 4.9%
TEAD-YAP block: TEAD-YAP interaction inhibition, primary screen, TEAD-YAP interaction inhibitor project, luminescence, HEK-TIYL cells; TEAD-Gal4/YAP UAS-luciferase luminescence; inhibition, % at 9.12 µM; 1.4% of 640,000 active; AID 1259422, 2018; in the data active means inhibition above about 32%
FBW7 act: FBW7 E3 ligase activators, primary screen, biochemical, AlphaScreen, human; normalized activity (activation), % at 26.1 µM; AlphaScreen FBW7–phospho-cyclin E peptide binding, activator screen; 0.13% of 650,000 active; F-box/WD repeat-containing protein 7 (Homo sapiens), Q969H0; in the data active means normalized activity above about 1.9%;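 further: purified mutant Fbw7 with reduced substrate affinity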
MITF inh: MITF inhibitors, primary screen, biochemical, AlphaScreen, human | 0.91% of 650,000 active | Microphthalmia-associated transcription factor (Homo sapiens), O75030 | AlphaScreen MITF homodimerization, bead proximity signal | inhibition, % at 2.6 µM; in the data active means inhibition above about 50%
Target sequence (O75030 whole entry, looked up): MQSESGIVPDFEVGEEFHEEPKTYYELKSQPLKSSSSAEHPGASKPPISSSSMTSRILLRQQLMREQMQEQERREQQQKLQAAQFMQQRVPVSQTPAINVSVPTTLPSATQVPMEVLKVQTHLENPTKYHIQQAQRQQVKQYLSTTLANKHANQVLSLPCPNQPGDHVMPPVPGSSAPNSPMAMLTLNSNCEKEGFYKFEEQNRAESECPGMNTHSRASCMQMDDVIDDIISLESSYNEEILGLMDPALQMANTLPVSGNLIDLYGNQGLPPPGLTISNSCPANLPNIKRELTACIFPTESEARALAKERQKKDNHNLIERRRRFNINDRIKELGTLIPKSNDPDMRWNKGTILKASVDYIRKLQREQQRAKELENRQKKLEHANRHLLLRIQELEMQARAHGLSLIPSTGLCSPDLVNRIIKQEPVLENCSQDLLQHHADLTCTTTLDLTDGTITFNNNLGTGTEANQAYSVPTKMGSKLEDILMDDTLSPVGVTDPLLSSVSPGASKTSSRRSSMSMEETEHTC
GPR151 conf act: GPR151 activators, triplicate retest, confirmation, cell-based, PathHunter beta-arrestin, luminescence | shares compounds with GPR151 ag | GPR151 PathHunter beta-arrestin cells, 90 min; % of EA-reagent control over plate median | activation, % at 11.2 µM | 6,700 tested, under 10 active | AID 1508609, 2020;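 active means mean percent activation across replicates above the confirmation screen cutoff of 4.91%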
GPR119 ag: GPR119 activators in beta-arrestin cells, counter-screen for GPR151 activator project, cell-based, PathHunter beta-arrestin, luminescence, triplicate; shares compounds with GPR151 ag; 90 min; 0 = compound-well median, 100 = enzyme-acceptor control; activation, % at 11.2 µM; 0.3% of 6,700 active; AID 1508611, 2020;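 active means mean percent activation in the counterscreen above 29.09%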;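 further: counterscreen on off-target GPR119 to flag nonselective hits from the GPR151 activator screen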
Numbers stand for hits; 0 = inactive; - = no result shown; ! = a repeat was not active.

SMILES | GPR151 ag | TEAD-YAP block | FBW7 act | MITF inh | GPR151 conf act | GPR119 ag
O=C(O)Cc1nonc1[N+](=O)[O-] | 0 | 0 | 0 | 0 | - | -
O=[N+]([O-])c1ccccc1CN1CCN(Cc2ccccc2)CC1 | 0 | 0 | 0 | 0 | - | -
O=C(C1CN(CCc2c[nH]c3ccccc23)CCN1)N1CCOCC1 (stereo not drawn) | 5.1 | 0 | 0 | 0 | 0 | 0
C=CCN1C[C@H](C)N([C@H](c2ccc(C(=O)N(CC)CC)cc2)c2cccc(OC)c2)C[C@H]1C | 5.2 | - | 0 | 0 | 0 | 0
O=C(Cn1ncn2cccc2c1=O)N1CCC2(CC1)OCCO2 | 0 | 0 | 0 | 0 | - | -
COc1cc(N2CCOCC2)ccc1C=C1C(=O)NC(=O)NC1=O | 8.0 | 0 | 0 | 0 | 0 | 0
N#Cc1c(NC(NC(=O)CF)C(Cl)(Cl)Cl)sc2c1CCCC2 (stereo not drawn) | 0 | 0 | 0 | 0 | - | -
CCn1c(O)c(C=NCCc2c[nH]c3ccccc23)c(=O)[nH]c1=O | 5.4 | 0 | 0 | 0 | 0 | 0
C=C(C)[C@H]1CN[C@H](C(=O)O)[C@H]1CC(=O)O | 7.6! | 0 | 0 | 0 | 0 | 0
Cc1cc2oc(=O)cc(Cn3ccsc3=N)c2cc1C | 0 | 0 | 0 | 0 | - | -
COc1cccc(CN2CCN(c3ccc([N+](=O)[O-])cc3)CC2)c1 | 0 | 0 | 0 | 0 | - | -
COc1cc(CN2CCN(CCO)CC2)cc(OC)c1OC | 0 | 0 | 0 | 0 | - | -
CC(C(=O)N1CCC2(CC1)OCCO2)C1Sc2ccccc2NC1=O (stereo not drawn) | 9.2 | 0 | 0 | 0 | 0 | 0
Cc1ccc(CNc2cnn(C34CC5CC(CC(C5)C3C(=O)O)C4)c(=O)c2Cl)cc1 (stereo not drawn) | 0 | 0 | 0 | 0 | - | -
Cc1nn(Cc2ccccc2)c(Cl)c1C(=O)NC1CCCCCC1 | 7.4 | - | - | - | 0 | 0
CCC(COC(=O)NC)NC(=O)Oc1ccccc1 (stereo not drawn) | 5.8 | 0 | 0 | 0 | 0 | 0

High-throughput results from PubChem BioAssay.
